# About 83,000 compounds went through this panel and 20% of them were active in at least one assay; those are over-represented in the sample as a whole.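 Percent growth is the endpoint: 0 to 100 indicates growth inhibition (40 means 60% inhibition), 0 means no net growth, and negative values indicate cell death.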 A number with no mark means an inactive call. Activity calls are given as the source filed them. The calls were made as follows: active = growth percent below 10; inactive = the rest.
# System: HCC-2998 colon
# Test: NCI-60 one-dose screen, 48 h (100 = growth as untreated, 0 = no growth, -100 = all killed)
# Details: 10 µM unless noted
row,SMILES,growth
1,O=S(=O)(c1ccccc1)N1CCCN(c2nc(-c3ccccc3)nc3nc(-c4ccccc4)oc23)CC1,108%
2,Cc1cc2oc(=O)cc(CP(=O)(O)O)c2cc1O,103%
3,COC(=O)c1ccc2c(c1)c1c(C)c3ccncc3c(C)c1n2C,61.5%
4,CCOC(=O)N1CCN(S(=O)(=O)c2oc(-c3ccc(Cl)cc3)nc2C#N)CC1,104%
5,CC(CN)[C@@H]1CC[C@]2(CO)CC[C@]3(C)[C@H](CC[C@@H]4[C@@]5(C)CCC(N)C(C)(C)[C@@H]5CC[C@]43C)[C@@H]12 (stereo not given in full),-77.5% (active)
6,C=CC1(C)C(O[Si](C)(C)C(C)(C)C)CC2C3OC(=O)NC31c1cccc3c1[C@H](C(=O)N3C)C2(C)C (stereo not given in full),69.1%
7,O=C1/C(=C/c2ccc(C(F)(F)F)cc2)COc2ccc(O)c(O)c21,-39.2% (active)
8,Cc1ccccc1CNc1c2ccccc2nc2ccccc12,16.2%
9,CCCCC(=O)Nc1ncc(Cc2ccccc2Cl)s1,52.6%
10,C=CCn1c(SCC(=O)Nc2ccc(C(=O)/C=C/c3cc(OC)c(OC)c(OC)c3)cc2)nnc1-c1cc(-c2ccc(OC)cc2)nc2ccccc12,107%
11,N#Cc1c(NC(=O)c2cccs2)[n+]([O-])c2ccc(Cl)cc2[n+]1[O-],111%
12,CCOC(=O)c1c2c(n3c1NCC3)-c1ccccc1C2=O,91.4%
13,COc1ccc(NC(=O)c2cccc(C3CCc4c(cc(OC)c(OC)c4OC)O3)c2)cc1 (stereo not given),50.7%
14,C[C@@H](CO)[C@@H]1CC[C@]2(C(=O)N3CCN(C)CC3)CC[C@]3(C)[C@H](CC[C@@H]4[C@@]5(C)CC[C@H](O)C(C)(C)[C@@H]5CC[C@]43C)[C@@H]12,105%
15,COc1ccc(NC(=O)c2ccc(C(=O)Nc3ccc(OC)cc3OC)cc2)c(OC)c1,72.2%
16,CCN(CC)CCCC(C)Nc1ccc2cc(OC)ccc2n1 (stereo not given),101%
17,CCN(C(=O)N1CCN(c2cc3c(cc2F)c(=O)c(C(=O)O)cn3C2CC2)CC1)c1nc(-c2ccc(C)cc2)cs1,21.1%
18,CCOC(=O)n1cc(-c2nonc2-c2cn(C)c3ccccc23)c2ccccc21,60.9%
19,O=C1c2cccnc2C(=O)c2c1c(C(=O)OCCCN1CCCCC1)c1ccccn21,-35.7% (active)
20,Cc1ccc(Nc2nc(-c3ccc(F)cc3)c(C#N)c(=O)n2C)cc1,86.2%
21,COc1cc(/C=C2\C(=O)N(c3c(Cl)cccc3Cl)c3ccccc32)cc(OC)c1OCCCCCCn1c2ccccc2c(=O)c2ccccc21,112%
22,CSCCC(NC(=O)c1ccccc1)C(=O)N/N=C1\S/C(=C/c2ccc(Cl)cc2)C(=O)N1C (stereo not given),96.7%
23,CC1(C)CCC(S(=O)(=O)c2ccc3c(c2)/C(=N\O)c2cc(S(=O)(=O)N4CCN(c5ccc(F)cc5O)CC4)ccc2-3)CC1,-92.1% (active)
24,Cc1cscc(C)c1=S,103%
25,O=C(O)C1CN(c2cccc(Cl)c2)N(c2cccc(Cl)c2)C1=O (stereo not given),103%
26,CCNC(=O)Oc1ccc(/C(=C(/C)Cc2ccc(OC)cc2)c2ccc(OCCN3CCCC3)cc2)cc1,71.2%
27,CC[C@H](C)[C@H](NC(=O)[C@H](CCCNC(=N)N)NC(=O)[C@H](Cc1c[nH]c2ccccc12)NC(=O)[C@@H](NC(=O)[C@H](CCCCN)NC(=O)[C@H](CCCCN)NC(=O)[C@@H](NC(=O)[C@@H](NC(=O)[C@@H](NC(=O)[C@H](CCCCN)NC(=O)[C@H](Cc1ccccc1)NC(=O)[C@H](CCCCN)NC(=O)[C@H](CCCCN)NC(=O)[C@H](Cc1ccccc1)NC(=O)[C@@H](NC(=O)[C@@H](N)CCCCN)[C@@H](C)CC)[C@@H](C)O)[C@@H](C)CC)[C@@H](C)CC)C(C)C)C(=O)N[C@@H](Cc1ccccc1)C(=O)NCC(=O)N[C@@H](CCCNC(=N)N)C(=O)N[C@@H](Cc1ccccc1)C(N)=O,10.6%
28,CC1O[C@@H]2C[C@@](O)([C@H]1O)n1c3ccccc3c3c4c(c5c6ccccc6n2c5c31)C(=O)NC4=O (stereo not given in full),73.4%
29,Cc1nc2sc(C(=O)Nc3cccc(Cl)c3)c(N)c2cc1C(O)c1ccccc1 (stereo not given),17.8%
30,CC(C(=O)O)n1c(O)c(C=Nc2cccnc2)sc1=S (stereo not given),111%
